Consider 43 compounds from PubChem BioAssay AID652197 (Broad Institute, 2013).

Several values for one entry are separate records, joined by “and”; a condition that tells them apart may be missing. Equal values may be shown once. Screen size: about 340,000 compounds; about 500 (0.15%) were called active.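 The calls were made as follows: active = mean replicate inhibition of at least 30%, or all replicates individually reaching that 30% level; inactive = mean below 30% and not every replicate reaching it.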 Shown is part of a subset that was picked to be rich in actives.

In this experiment the target is Endoplasmic reticulum aminopeptidase 1 (Homo sapiens) (UniProt Q9NZ08). Nature of the experiment: human ERAP1 aminopeptidase inhibitors, primary screen, biochemical, single point, plate reader (AID 652197).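 Also: 0% = neutral control wells and 100% = L-leucinethiol positive control wells.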 To be noted: recombinant ERAP1, Leu-AMC fluorescence, 60 min; at 10.7 µM; hits give high values.
Endoplasmic reticulum aminopeptidase 1 (Homo sapiens), sequence (Q9NZ08 whole entry, looked up): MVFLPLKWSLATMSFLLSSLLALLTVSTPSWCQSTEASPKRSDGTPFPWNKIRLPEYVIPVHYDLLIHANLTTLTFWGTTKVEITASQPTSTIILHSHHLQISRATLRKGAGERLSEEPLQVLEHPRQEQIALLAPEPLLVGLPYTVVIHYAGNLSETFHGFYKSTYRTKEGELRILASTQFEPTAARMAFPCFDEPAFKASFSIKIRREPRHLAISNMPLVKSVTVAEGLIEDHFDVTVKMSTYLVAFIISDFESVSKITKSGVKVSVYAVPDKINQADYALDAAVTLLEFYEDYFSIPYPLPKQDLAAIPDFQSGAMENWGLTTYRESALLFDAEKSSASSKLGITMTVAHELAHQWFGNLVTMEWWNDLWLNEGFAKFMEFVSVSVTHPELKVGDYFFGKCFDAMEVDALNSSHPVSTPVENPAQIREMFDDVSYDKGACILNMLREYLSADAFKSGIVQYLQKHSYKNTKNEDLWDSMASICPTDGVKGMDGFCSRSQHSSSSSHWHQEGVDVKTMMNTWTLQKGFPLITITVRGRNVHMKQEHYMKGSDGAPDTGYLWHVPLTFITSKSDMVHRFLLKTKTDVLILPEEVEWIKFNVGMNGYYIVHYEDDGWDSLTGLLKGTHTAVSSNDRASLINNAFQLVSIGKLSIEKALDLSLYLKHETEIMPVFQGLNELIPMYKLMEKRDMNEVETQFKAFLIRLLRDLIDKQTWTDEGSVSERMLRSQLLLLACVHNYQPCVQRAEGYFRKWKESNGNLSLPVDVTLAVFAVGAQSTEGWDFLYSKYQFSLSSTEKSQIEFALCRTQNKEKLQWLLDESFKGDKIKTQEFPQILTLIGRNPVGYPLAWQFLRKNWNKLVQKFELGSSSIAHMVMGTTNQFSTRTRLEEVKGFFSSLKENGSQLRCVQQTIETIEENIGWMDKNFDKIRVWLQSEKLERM
In general, inhibition refers to the relative decrease from the control value, in per cent. `CN1CCN(C(=O)C[C@H]2CC[C@@H]3[C@H](COC[C@@H](O)CN3CC3CCCC3)O2)CC1`: the inhibition was 4.35% (inactive). The same measure for `C[C@H]([C@@H](O)[C@@H](O)[C@@H](C)C(C)(C)C)[C@H]1CC[C@H]2C3CC[C@H]4C[C@H](OS(=O)(=O)O)[C@@H](OS(=O)(=O)O)C[C@]4(C)[C@H]3CC[C@]12C` (stereo partly drawn): 51.7% (active). The same measure for `O=C(O)CSc1ccc(S(=O)(=O)N2CCCC2)cn1`: 0.672% (inactive). Take `C[C@@H]1CN([C@H](C)CO)C(=O)c2cc(NC(=O)c3ccncc3)ccc2O[C@@H](C)CCCCO[C@@H]1CN(C)CC1CC1`: the inhibition was -0.674% (inactive). The same measure for `COc1cccc(NC(=O)N[C@H]2C=C[C@H](CC(=O)NCc3ccccn3)O[C@@H]2CO)c1`: 6.83% (inactive); for `O=C(NCC[C@@H]1CC[C@@H](NS(=O)(=O)c2ccc(Cl)cc2)[C@@H](CO)O1)c1ccccc1F`: -2.75% (inactive). The same measure for `N#Cc1c(N2CCCCC2)nc(N)c2c(N)nc(SCC(=O)O)cc12`: 46.5% (active). The same measure for `O=C(Nc1cc(F)ccc1F)N1C[C@H]2[C@@H](c3ccccc31)[C@@H](CO)N2CC1CCCC1`: -1.13% (inactive); for `NCC[C@H]1CC[C@H](NC(=O)C2CC2)[C@@H](CO)O1`: 2.22% (inactive).

Consider `O=C(C[C@H]1C[C@@H]2c3cc(NS(=O)(=O)c4ccc(F)cc4)ccc3O[C@@H]2[C@H](CO)O1)NCc1cccc(F)c1`, for which the inhibition is -2.83% (inactive). The same measure for `O=C(c1cccc(F)c1)N1CC[C@@H]2[C@H](CO)Nc3ccc(-c4ccccc4)cc3[C@@H]21`: -0.032% (inactive). The same measure for `C[C@@H]1CCCCO[C@H](CN(C)C)[C@@H](C)CN([C@H](C)CO)C(=O)c2cc(N(C)C)ccc2O1`: -1.68% (inactive); for `Cc1ccc(CCCOC(=O)C[N+]2(C)CCCC2)cc1`: 106% (active); for `COc1ccc2c3c(n(C)c2c1)[C@@H](CO)N(C(=O)Nc1cccc(F)c1)CC31CCN(Cc2nccs2)CC1`: -1.39% (inactive). The same measure for `COc1ccc(NC(=O)Nc2ccc3c(c2)C(=O)N([C@@H](C)CO)C[C@@H](C)[C@H](CN(C)S(=O)(=O)c2cccs2)O3)cc1`: 2.02% (inactive). Turning to `O=C1CN(C(=O)CN2C(=O)NC3(CCCCC3)C2=O)c2ccccc2N1`, the inhibition is -1.69% (inactive).

Turning to `O=C1CNC[C@H]2[C@@H](c3ccc(C4=CCCC4)cc3)[C@@H](CO)N12`, the inhibition is -1.67% (inactive).

In the case of `C[N+](C)(C)CCNC(=O)c1cc[n+](Cc2ccccc2)c(/C=N/O)c1`, the inhibition was 105% (active). The same measure for `C[C@@H]1CN([C@H](C)CO)C(=O)c2cc(NS(C)(=O)=O)ccc2O[C@H]1CN(C)C(=O)Nc1cccc2ccccc12`: 0.237% (inactive); for `C[C@H]1CN([C@@H](C)CO)C(=O)c2cc(NS(=O)(=O)c3cccs3)ccc2O[C@@H]1CN(C)C(=O)Nc1ccccc1`: -2.47% (inactive). The same measure for `CO[C@H]1CN(C)C(=O)c2ccc(NC(=O)CC(F)(F)F)cc2OC[C@H](C)N(C(=O)C2CC2)C[C@H]1C`: 1.15% (inactive); for `Cc1nc2cccnc2nc1C`: 1.29% (inactive). On to `Cc1ccc(-c2ccc(C3[C@H]4CNC[C@@H]3N4S(=O)(=O)c3ccccc3C)cc2)cc1` (stereo partly drawn), for which the inhibition is 1.57% (inactive) and -0.081% (inactive).

In the case of `COc1ccc(NC(=O)N(C)C[C@@H]2OCCCC[C@H](C)Oc3ccc(NS(=O)(=O)c4cccs4)cc3C(=O)N([C@@H](C)CO)C[C@@H]2C)cc1`, the inhibition was -4.78% (inactive). The same measure for `O=C(NC1Cc2ccccc2C1)[C@H]1[C@H](CO)[C@H]2Cn3c(ccc(C4=CCCCC4)c3=O)[C@H]2N1CC1CC1`: -5.27% (inactive); for `COc1ccc(C(=O)NCc2nnc(SCCOc3ccccc3)n2C)cc1`: 31.3% (active). Consider `Cc1ccccc1NC(=O)Cc1nc(COC(=O)CNC(=O)c2ccc(Cl)cc2Cl)cs1`, for which the inhibition was -1.49% (inactive). The same measure for `O=C(CCN1CCCCC1)NCC[C@H]1CC[C@@H](NC(=O)C2CCOCC2)[C@H](CO)O1`: 3.14% (inactive); for `CO[C@@H]1CN(C)C(=O)c2cc(NC(=O)C3CCOCC3)ccc2OC[C@H](C)N(Cc2cccnc2)C[C@H]1C`: 0.791% (inactive); for `CCC(CC)NC(=O)/C=C/c1cccc([N+](=O)[O-])c1`: 4.03% (inactive). The same measure for `C[C@H]1CCCCO[C@H](CN(C)C(=O)NC2CCCCC2)[C@@H](C)CN([C@@H](C)CO)C(=O)c2cc(NC(=O)Nc3ccc4c(c3)OCO4)ccc2O1`: -0.479% (inactive); for `C/C=C/c1ccc([C@H]2[C@@H](CO)N(C(=O)CN(C)C)C23CN(C(=O)C2CCCC2)C3)cc1`: -0.32% (inactive). The same measure for `C[C@@H]1CN([C@H](C)CO)C(=O)Cc2cc(NC(=O)CCC(F)(F)F)ccc2O[C@@H]1CN(C)CC1CCCCC1`: 0.143% (inactive). With `O=C(C[C@H]1CC[C@H]2[C@@H](COC[C@@H](O)CN2C(=O)Nc2ccc(C(F)(F)F)cc2)O1)NC1Cc2ccccc2C1`, the inhibition is 3.19% (inactive). The same measure for `COc1ccccc1CN1[C@H](CO)[C@@H](c2ccccc2)C12CN(C(=O)c1cnccn1)C2`: 0.797% (inactive); for `CCCC(=O)Nc1ccc2c(c1)OC[C@@H](C)N(CC1CCOCC1)C[C@H](C)[C@H](OC)CN(C)C2=O`: 6.53% (inactive); for `CCN(CC)CCn1cnc2c1c(=O)[nH]c(=O)n2Cc1ccccc1`: -0.129% (inactive). For `Cc1ccc(CCCOC(=O)C[N+]2(C)CCCCC2)cc1`, the inhibition was 30.8% (active). The same measure for `CN(C)Cc1cn(CC[C@H]2CC[C@@H](NS(=O)(=O)c3ccccc3)[C@H](CO)O2)nn1`: -0.48% (inactive). The same measure for `COc1ccc2c3c(n(C)c2c1)[C@H](CO)N(C(=O)NC(C)C)CC31CCN(C(=O)NC(C)C)CC1`: -0.444% (inactive); for `CN1CCN(C(=O)C[C@H]2CC[C@H]3[C@@H](COC[C@H](O)CN3CC3CCCC3)O2)CC1`: 1.07% (inactive).

On to `COc1ccc(C#Cc2cnc3c(c2)C(=O)N([C@H](C)CO)C[C@@H](C)[C@@H](CN(C)C(=O)CN(C)C)O3)cc1`, for which the inhibition was 6.88% (inactive).

In the case of `O=C(C1CCC1)N1CC(=O)N2[C@H](C1)[C@@H](c1ccc(-c3ccccc3F)cc1)[C@@H]2CO`, the inhibition was -0.661% (inactive).
